CYP2C9 act: CYP2C9 (human) activation | 96,000 compounds, 1.4% hits | activation factor at 5 µM | AID 1024 | recombinant CYP2C9, luciferin-H conversion, luminescence; active compounds read high; factor 1 = untreated enzyme, 0 = blocked | P11712;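 active means activation factor of 2 or more for CYP2C9 at a 5 µM dose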;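 further: 0 = sulfaphenazole-blocked wells and 1 = vehicle-only wells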
PostGolgi ctrl: inhibits growth of the yeast control strain | efflux-deficient yeast background strain, growth absorbance A615, 16 h | inhibition, % at 10 µM | 98,000 compounds, 5% hits | AID 738
CYP2C19 inh: blocks human cytochrome P450 2C19; inhibition, % at 5 µM; CYP2C19 Supersomes, luciferin-H EGE luminescence, 30 min; 96,000 compounds, 21% hits; P33261;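 active means CYP2C19 inhibition above a set limit at 5 µM in the primary screen, cut at about 50% in these data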;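 further: plate controls were negative control wells for no effect and 2.5 mM tranylcypromine positive control for full effect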
Target sequence (P33261 whole entry, looked up): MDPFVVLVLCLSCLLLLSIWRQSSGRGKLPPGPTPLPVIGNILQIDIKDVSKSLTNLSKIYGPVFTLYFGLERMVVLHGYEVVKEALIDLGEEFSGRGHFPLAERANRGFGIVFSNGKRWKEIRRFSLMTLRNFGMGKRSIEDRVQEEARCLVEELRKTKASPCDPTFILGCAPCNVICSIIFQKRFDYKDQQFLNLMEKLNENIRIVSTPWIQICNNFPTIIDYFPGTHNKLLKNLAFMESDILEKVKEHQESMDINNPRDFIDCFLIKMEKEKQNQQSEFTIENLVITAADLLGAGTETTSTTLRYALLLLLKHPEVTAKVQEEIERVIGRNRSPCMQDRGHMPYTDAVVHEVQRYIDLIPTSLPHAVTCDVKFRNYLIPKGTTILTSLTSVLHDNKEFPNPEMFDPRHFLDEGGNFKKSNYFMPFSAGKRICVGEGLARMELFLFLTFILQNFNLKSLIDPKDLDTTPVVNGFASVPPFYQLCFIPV
PostGolgi yeast: growth inhibition of a yeast mutant, post-Golgi transport screen. post-Golgi transport phenotypic cell assay. inhibition, % at 10 µM. 98,000 compounds, 0.9% hits. AID 739;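 further: yeast cells grown in 1536-well plates; yeast grown about 18 h at 30C before absorbance read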
CYP2C19 activ: activators of human cytochrome P450 2C19; P33261; recombinant CYP2C19, luciferin-H EGE luminescence; active compounds read high; 0 = fully inhibited enzyme, 1 = untreated enzyme; activation factor at 5 µM; 96,000 tested, under 10 active; AID 1025;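 active means activation factor of at least 2 at 5 µM in the primary screen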;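 further: 0 = wells with 2.5 mM tranylcypromine and 1 = vehicle-only wells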
CYP2C9 inh: human CYP2C9 inhibition. CYP2C9 Supersomes, luciferin-H conversion, luminescence. inhibition, % at 5 µM. 96,000 compounds, 20% hits. AID 777;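 active means blocking of liver enzyme CYP2C9 beyond about 50% at 5 µM, limit read from the data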
Starred values were filed as active, the others as inactive; . = no result given. Hits are enriched below; roughly 32% of the tested compounds scored in any of these assays. Unless noted, no stated cut-off is given here; in the data, active means inhibition above about 30%; inactive means the rest.

SMILES | CYP2C9 act | PostGolgi ctrl | CYP2C19 inh | PostGolgi yeast | CYP2C19 activ | CYP2C9 inh
CCOC(=O)C1(c2ccccc2)NC(c2ccccc2C)C2C(=O)N(c3ccc4c(c3)OCO4)C(=O)C21 (stereo not given) | . | 18 | . | -4 | . | .
CC1Cc2ccccc2N1C(=O)COc1nc2ccccc2nc1N1CCOCC1 (stereo not given) | 0.5 | 12 | 20 | -5 | 0.8 | 47
O=C(Cn1c(=O)sc2ccccc21)NCc1ccco1 | 4.4* | 10 | 72* | 10 | 0.3 | -340
COc1cccc(-n2nnnc2S(C)(=O)=O)c1 | 1 | 30* | 16 | 17 | 0.8 | 2
COC(=O)c1ccc(NC(=O)CN2CCN(S(=O)(=O)c3cc(Cl)ccc3OC)CC2)cc1 | 2.7* | 22 | 95* | 1 | 0.1 | -174
O=C(CN1C(=O)NC2(CCCCCC2)C1=O)c1ccc2c(c1)OCCO2 | 0.6 | 3 | 14 | 0 | 0.9 | 41
CCN(C(=O)CN1CCN(c2ccc(OC)cc2)CC1)c1c(N)n(Cc2ccccc2)c(=O)[nH]c1=O | 1 | 3 | -16 | 23 | 1.2 | -5
COc1ccc(C(=O)N(Cc2nc(-c3ccc(C)cc3)no2)C(C)C)cc1OC | 0.4 | 7 | 55* | 1 | 0.5 | 58*
O=C(CN(CCc1ccccc1)C(=O)Cn1nnc(-c2cccs2)n1)NCc1ccco1 | 0.2 | 11 | 56* | -4 | 0.4 | 81*
CCOC(=O)c1ccc(CC2S/C(=C(\C#N)C(C)=O)NC2=O)cc1 (stereo not given) | 0.4 | 10 | -1 | -1 | 1 | 62*
CCCCNC(=O)c1cc2c(=O)n3cccc(C)c3nc2n(Cc2ccncc2)c1=N | 0.6 | 0 | 65* | -6 | 0.4 | 44
COc1ccccc1C1CC(c2cccs2)=Nc2ccccc2S1 (stereo not given) | 0.2 | 21 | 90* | 17 | 0.1 | 80*
CC(=O)c1cccc(NC=C2C(=O)OC3(CCCCC3)OC2=O)c1 | 1 | 5 | 9 | -5 | 0.9 | 5
Clc1ccc(C2C3=C(Nc4ncnn42)c2ccccc2CC3)cc1 (stereo not given) | 0.3 | 7 | 80* | 4 | 0.2 | 69*
CCn1c(SCc2ccc(C)cc2)nnc1-c1cnccn1 | 1 | -4 | 49 | 6 | 0.5 | 5
COc1cc2cc(CN(Cc3cccnc3)C(=O)NCc3ccccc3)c(=O)[nH]c2cc1OC | 0.6 | 17 | 52* | -3 | 0.5 | 37
CCN(c1ccccc1)S(=O)(=O)c1ccc(NC(=S)NC(=O)c2ccc(Br)o2)cc1 | 0.3 | -1 | 23 | -3 | 0.8 | 67*
Cc1csc(NC(=O)CSc2nc3ccccc3c(=O)[nH]2)n1 | 0.4 | 1 | 8 | 4 | 0.9 | 55*
Cn1c(=O)c2c(nc(Sc3n[nH]c(N)n3)n2Cc2ccccc2Cl)n(C)c1=O | 0.8 | -2 | 54* | -8 | 0.5 | 15
CS(=O)(=O)N1CCN(C(=O)c2cc(-c3ccncc3)nc3ccc(Cl)cc23)CC1 | 0.3 | 18 | 36 | -17 | 0.6 | 68*
CCCCCn1c(C(Cc2ccccc2)NC(C)=O)nc2ccccc21 (stereo not given) | 0.8 | 12 | 74* | -6 | 0.3 | 23
Nc1ccc2c(c1)COc1ccccc1O2 | 0.6 | 15 | 69* | 1 | 0.3 | 36
COc1ccc(-c2nc(CSCC(=O)N3CCc4ccccc43)c(C)o2)cc1OC | 0.5 | 25 | 13 | 1 | 0.9 | 50
Cc1ccc2nc(/C(C#N)=C\c3cc(C)n(-c4cccc([N+](=O)[O-])c4)c3C)[nH]c2c1 | 0.2 | 25 | 48 | 28 | 0.5 | 84*
COc1ccc(NS(=O)(=O)c2ccc(S(=O)(=O)N3CCCC3)cc2)cc1 | 0.3 | -4 | 31 | -15 | 0.7 | 69*
CC(NC(=O)c1ccc(Cn2cc([N+](=O)[O-])cn2)o1)c1ccccc1 (stereo not given) | 0.7 | 6 | 28 | 7 | 0.7 | 27
CCOC(=O)N1CCC(N2CC34C=CC(O3)C(C(=O)Nc3ccc(OCC)cc3)C4C2=O)CC1 (stereo not given) | 0.9 | 9 | -8 | -1 | 1.1 | 15
CCn1c2ccccc2c2cc(NC(=O)COC(=O)C3CCC(=O)N3)ccc21 (stereo not given) | 2.1* | -3 | 27 | 0 | 0.7 | -107
O=C(NCCN1C(=O)C2C3C=CC(C3)C2C1=O)N1CCOCC1 (stereo not given) | 1 | 11 | -8 | 2 | 1.1 | -2
CCC(C)NC(=O)COC(=O)c1cc([N+](=O)[O-])ccc1Sc1nc(C)cs1 (stereo not given) | 0.8 | -12 | 20 | 19 | 0.8 | 17

Source: PubChem
